HPGD block: HPGD (human) dehydrogenase inhibition; P15428; purified HPGD, NADH fluorescence kinetic, PGE2 substrate; Potency, µM, for inactives: at the highest dose activity change, negative = inhibition, most hits filed as inhibitors; hit rate 4.3% among 150,000; also: potency is read from the fitted curve at half-maximal effect
Target sequence (P15428 whole entry, looked up): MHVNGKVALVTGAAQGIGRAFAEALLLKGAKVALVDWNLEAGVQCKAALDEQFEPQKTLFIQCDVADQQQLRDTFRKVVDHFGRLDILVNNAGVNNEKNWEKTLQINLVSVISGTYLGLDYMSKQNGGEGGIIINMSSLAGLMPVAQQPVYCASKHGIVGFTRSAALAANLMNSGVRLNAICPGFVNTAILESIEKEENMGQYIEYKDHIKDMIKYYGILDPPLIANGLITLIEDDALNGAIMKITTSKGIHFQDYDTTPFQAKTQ
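20 nM HPGD preincubated 15 min at room temperature with compound in 50 mM Tris-HCl pH 8, 0.01% Tween 20. Started with 1 mM NAD+ and 30 uM prostaglandin E2; NADH fluorescence (360/450 nm) read 5 times over 30-s intervals, last minus first.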
KinaseGlo FLuc: blocks Kinase-Glo luciferase, a counter-screen artifact. AID 1379. Potency, µM (doses to about 38.3 µM), without a hit: at the top dose activity change, negative = inhibition, actives largely listed as inhibitors. Kinase-Glo luciferase, ATP luminescence, 8 min. hit rate 0.28% among 200,000; active = well fitted inhibition curve with a large enough effect; inconclusive = small, poorly fitted or top-dose-only effect; also: potency is read from the fitted curve at half-maximal effect; nearly all actives have a fitted effect of over 60% in size
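Substrate mix (final 50 mM imidazole pH 7.2, 50 mM KCl, 7 mM MgCl2, 10 uM ATP, 0.01% Tween 20, 0.05% BSA) plus pin-tool compound, then Kinase-Glo detection mix; 8 min ambient, luminescence read.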
PNC inhibitor: blocks assembly of the perinucleolar compartment | PC3M PTB-GFP, PNC prevalence imaging, 16 h; hits give low values | activity change (PNC), negative = inhibition, % at 10 µM | hit rate 3.1% among 140,000 | AID 2417;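 active = readout at or below -70, meaning at least 70% loss of cells showing the perinucleolar compartment, a nuclear body marking cancer cells; inconclusive = readout between -30 and a set limit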;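 also: plate controls were DMSO wells for no effect and camptothecin positive control wells for full effect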
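Compounds are pinned in duplicate onto adhered PC3M cells stably expressing GFP-tagged PTB and incubated 16 h at 37 C. Cells are then fixed, nuclei stained with Hoechst, and PNC-positive cells counted.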
IMPase inh: membrane-permeable compound that blocks inositol monophosphatase; P97697; 120,000 tested, under 10 active; CHO-M1 cells, IP1 accumulation, HTRF TR-FRET ratio; inhibition (IP1 accumulation), % at 46.1 µM; active = well fitted curve in the direction sought with a large enough effect in the signal ratio, not every such curve was filed as active; inconclusive = small, poorly fitted or top-dose-only effect, or a change in a side signal; inactive = no such curve, though single readings can be large or run the other way; the % refers to the signal ratio;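 also: cells stimulated with carbachol in lithium chloride buffer; plate controls were DMSO basal wells for no effect and reference inhibitor wells for full effect; higher means more IMPase inhibition seen as more IP1 and lower FRET ratio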
Target sequence (P97697 whole entry, looked up): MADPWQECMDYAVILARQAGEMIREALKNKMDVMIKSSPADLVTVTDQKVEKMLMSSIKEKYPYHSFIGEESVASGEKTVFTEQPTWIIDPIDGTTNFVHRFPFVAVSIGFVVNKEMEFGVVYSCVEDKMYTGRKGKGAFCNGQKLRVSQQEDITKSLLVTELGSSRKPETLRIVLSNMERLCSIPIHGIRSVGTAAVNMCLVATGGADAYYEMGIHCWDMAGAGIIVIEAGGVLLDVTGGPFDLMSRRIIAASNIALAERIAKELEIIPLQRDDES
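Elevated IP1 in lysates lowers TR-FRET signal (665/620 ratio and 620 channel reported). Cells were CHO-M1, given carbachol (50 uM as added) plus 50mM LiCl, pH 7.4, 30 min, 37C; compounds titrated up to 46 uM; AC50 by Hill equation.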
ALDH1A1 block: inhibitors of human aldehyde dehydrogenase 1A1; P00352; AID 1030; Purified ALDH1A1, NADH fluorescence, propionaldehyde substrate; hit rate 7.3% among 220,000; Potency, µM (highest dose often 75.3 µM), without a hit: top-dose activity, negative = inhibition, usual class: inhibitors;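 also: potency is read from the fitted curve at half-maximal effect; plate controls were no enzyme wells and a reference inhibitor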
Lamin A splicing: LMNA splicing modulation; HeLa LMNA splicing GFP/RFP minigene ratio, 48 h; hit rate 0.01% among 200,000; AID 1487; Potency, µM (doses to about 46.1 µM), for inactives: at the highest dose ratio change, negative = inhibition, most hits filed as inhibitors; active = well fitted inhibition curve with a large enough effect in the signal ratio, with a control signal flat, not every such curve was filed as active; inconclusive = small, poorly fitted or top-dose-only effect, or effect the other way, or a change in a side signal; the % refers to the signal ratio; also: potency is read from the fitted curve at half-maximal effect
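Read-out is the ratio of GFP to DsRed2 object intensity, acquired by 488 nm laser-scanning cytometry on HeLa lamin A-EGFP minigene reporter cells. Compound incubation 48 hrs at 37 °C in Opti-MEM with 2% FBS; DMSO 0.5% final.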
* marks the source's active call; other numbers are inactive results; ? = inconclusive; · = no result given; [ ] = remark or other dose. The list is not random: actives were taken first. Their share in the collection is about 10%. Unless noted, calls follow the shape of the dose curve; as a rule, active = well fitted inhibition curve with a large enough effect (not every such curve was filed as active); inconclusive = small, poorly fitted or top-dose-only effect, or another doubt; inactive = no such curve, though single readings can be large or run the other way. Unless noted, % is scaled to controls: 0 for no effect and ±100 for the full control effect.

SMILES	HPGD block	KinaseGlo FLuc	PNC inhibitor	IMPase inh	ALDH1A1 block	Lamin A splicing
O=C(CCCOc1ccc(Cl)cc1)N1CCCCC1	1.6µM*	4%	-8	21	-16%	2%
Cc1ccc(/C([O-])=C(/C(=S)Nc2ccc(SC(F)F)cc2)[n+]2ccccc2)cc1[N+](=O)[O-]	·	-4%	·	·	4.5µM*	-5%[46 µM]
O=C(O)COc1ccccc1/C=C1\SC(=S)N(/N=C/c2ccccc2O)C1=O	8.9µM*	2%	-13	·	?	-11%
COC(=O)c1ccc(NC(=O)c2nn(C)c3c2CS(=O)(=O)c2ccccc2-3)cc1	·	·	·	·	·	-27%[46 µM]
CC(C)C(NC(=O)CSCc1ccc([N+](=O)[O-])cc1)C(C)C	10µM*	0%	13	·	-10%	?
C=CCC1(O)CCOc2ccccc21 (stereo not given)	-6%	1%	·	·	3%	·
O=C(c1ccc(-c2ccccc2)cc1)N1CCC(C(=O)N2CCCC2)CC1	16µM*	2%	-3	9	-14%	-16%
C[C@@]12C=CC(=O)C=C1CC[C@@H]1C2=CC[C@]2(C)[C@@H]1CC[C@H]2C(=O)CN1CCN(c2cc(N3CCCC3)nc(N3CCCC3)n2)CC1	·	·	·	11	·	·
C=CCc1ccccc1OCC(O)CN1CCN(C(=O)OCC)CC1 (stereo not given)	-16%	-1%	?	0	20µM*	?
Cc1cc(-c2csc(NC(=O)c3ccc(=O)[nH]c3)n2)c(C)n1Cc1ccco1	·	·	·	·	8.9µM*	22%[46 µM]
CC1CCCC(C)N1/N=C/c1ccc(N(C)C)cc1 (stereo not given)	·	5%	·	·	4µM*	-12%[46 µM]
O=C1C(=C(c2ccccc2)c2ccccc2)Nc2ccccc21	-4%	11%	?	3	0.71µM*	?
CCC(=O)Nc1sc(Cc2ccccc2)c(C)c1C(N)=O	·	2%	·	·	22µM*	?
Fc1ccccc1CSc1nnc(-c2cccnc2)o1	·	-3%	·	·	-2%	·
Cc1ccc2nc(N3CCN(c4ccccc4)CC3)c(C=O)c(=O)n2c1	·	-1%	·	·	-14%	·
O=C(c1ccco1)N1CCC2(CCN(Cc3cc(C(F)(F)F)cc(C(F)(F)F)c3)CC2)CC1	-11%	-2%	·	·	?	·
CCN(CC)C(=O)C1CCCN(c2ccc([N+](=O)[O-])cc2/C=N/NC(=O)c2cccc(O)c2)C1 (stereo not given)	-26%	-3%	-8	-1	28µM*	-3%
c1ccc2c(c1)OCC(c1nn3c(Cn4nnc5ccccc54)nnc3s1)O2 (stereo not given)	10µM*	5%	-7	2	11µM*	-22%
O=C(CSc1nc2[nH]ncc2c(=O)n1-c1ccccc1Br)NCc1ccco1	-15%	-1%	?	-6	13µM*	19%
CN1CCc2c(OCC(=O)N3CCCc4ccccc43)cccc2C1=O	·	1%	·	·	?	-25%[46 µM]
COc1ccc(N2CSC3=C(C#N)C(c4ccc(OC)c(OC)c4)CC(=O)N3C2)c(OC)c1 (stereo not given)	10µM*	-4%	0	6	11µM*	1%
Brc1ccc(/C=N/Nc2ccccc2)cc1	?	-4%	6	·	-4%	?
Cc1ccc(C)c(NC(=O)CN2CCN(C3CCCCC3)C(=O)C2=O)c1	·	·	·	·	·	-9%[46 µM]
CCOCC(=O)Nc1nc2ccc(S(C)(=O)=O)cc2s1	-26%	-11%	-6	10	18µM*	2%
COc1ccc(-c2csc(NC(C)=O)n2)cc1OC	-16%	-1%	35	7	?	5%
SMILES	HPGD block	KinaseGlo FLuc	PNC inhibitor	IMPase inh	ALDH1A1 block	Lamin A splicing
CN1C(=O)CSc2ccc(NC(=O)NCCC3=CCCCC3)cc21	-9%	2%	-17	7	7.9µM*	13%
COc1ccc(CCNC(=O)c2ccc(CN3CCC(Cc4ccccc4)CC3)cc2)cc1	-6%	3%	19	·	7%	-6%
Cc1ccc(CCNC(=O)Cn2cccc2)cc1	14µM*	-4%	22	2	-10%	-8%
Cc1oc2c(O)c(O)ccc2c(=O)c1-c1cnn(-c2ccccc2)c1	18µM*	-4%	?	8	28µM*	15%
COCCCNC(=O)Cn1c(=O)nc(-c2ccccc2)c2ccccc21	·	·	·	·	·	0%[46 µM]
CCc1nnc(SCc2ccc(OC(C)C)cc2)n1N	-9%	-3%	50	-3	-2%	-5%
Fc1cccc(-n2ncc(-c3nnnn3-c3ccccc3)c2C(F)(F)F)c1	-2%	1%	-84*	5	-6%	-29%
CC(=O)N1CCc2cc(CNC(=O)Nc3ccc(Br)c(C)c3)ccc21	·	·	·	·	·	27%[46 µM]
Cc1cccc(/C(N)=N/OC(=O)c2cccs2)c1	20µM*	2.5µM*	55	1	-4%	2%[0.0737 µM]
COc1cc(Cl)c(C)cc1NC(=O)CSc1cc(Cl)ccc1Cl	-9%	0%	-119*	1	-5%	-7%
COc1ccc(NCc2ccccc2[N+](=O)[O-])cc1OC	-6%	0%	-10	·	?	-2%
C=CC[C@@H]1C=C[C@H](O/N=C2\c3cc(OC)ccc3O[C@H](c3cccc(OC)c3)[C@H]2O)[C@H](CO)O1	·	·	·	·	6%[13.5 µM]	·
Cc1ccc(OCC(=O)Nc2ccccc2C(=O)OCc2cc(=O)n3ccsc3n2)cc1C	·	·	·	·	·	2%[46 µM]
COc1ccc(CCNC(c2ccc(F)cc2)c2nnc(-c3ccccc3Cl)o2)cc1OC (stereo not given)	·	·	·	14	·	·
Cc1nn(CC(=O)NCc2cccc(F)c2)c(=O)c2c(C)n(-c3ccc(Cl)cc3)nc12	·	·	·	·	·	-11%[46 µM]
CCOC(=O)N1CCC(NC(=O)c2ccc3c(Cl)c4c(nc3c2)CCCC4)CC1	-13%	-5%	54	·	?	?
COc1ccccc1N1CCN(C[C@@H](C(=O)NC(C)(C)C)c2ccccc2)CC1	-11%	3%	·	5	25µM*	·
CC(=N/O)/C(C)=N\NC(=O)c1ccccn1	·	?	·	·	12%	-7%[9.22 µM]
O=C(c1cccc2ccccc12)N1CCN(c2ccc([N+](=O)[O-])c(N3CCOCC3)c2)CC1	-19%	2%	-20	-10	10µM*	-14%
Cc1cc(C)c2c(CN3CCN(Cc4ccc5c(c4)OCO5)CC3)cc(=O)oc2c1C	-6%	-1%	-22	4	1.6µM*	?
Cc1ccc(C)c(S(=O)(=O)N2CCN(C(C(=O)Nc3ccc(F)cc3)c3ccccc3)CC2)c1 (stereo not given)	-13%	-1%	6	·	11µM*	-13%
CC(C)NC(=O)c1onc(CSc2ccccc2F)c1C(=O)O	-4%	2%	-84*	3	-14%	7%[0.0737 µM]
NCOC(=O)Cc1ccc(Br)cc1	-2%	-2%[7.66 µM]	·	·	-3%[13.5 µM]	·
O=C(NCC(c1ccco1)S(=O)(=O)c1ccc(Cl)cc1)c1ccc(C(F)(F)F)cc1 (stereo not given)	·	·	·	·	·	-4%[46 µM]
COc1cc(Cl)c(C)cc1NC(=O)CSc1ccccc1	-11%	0%	-125*	·	?	-7%
CNC(=O)CCCCCNS(=O)(=O)c1ccc(C)cc1	-6%	3%	43	-7	-2%	-4%
CCc1nc(SCc2ccc(F)cc2)[nH]c(=O)c1C#N	4.5µM*	-2%	?	-4	32µM*	?

Bioassay records: PubChem BioAssay, National Center for Advancing Translational Sciences (NCATS)
